Screening data (PubChem BioAssay)
The list is not random: actives were taken first. Their share in the collection is about 19%.
HT1080-NT tox – qHTS for induction of synthetic lethality in tumor cells producing 2HG: qHTS for the HT-1080-NT fibrosarcoma cell line; HT-1080-NT fibrosarcoma viability, CellTiter-Glo ATP luminescence, 48 h; Potency, µM (top dose mostly 46.1 µM), inactives show at the highest dose activity, negative = less viability, hits mostly cytotoxic; AID 686970, 2013; 360,000 tested, 1.6% active;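 also: NT is the 2HG producing partner of a matched IDH1 knockdown line; 0% = DMSO-treated cells and -100% = media-only wells without cells; nearly all actives have a fitted effect of over 55% in size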
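HT-1080-NT; 750 cells/well; 5% FBS RPMI; 48 h compound, 37 degrees C; CellTiter-Glo luminescence; curve fitting and curve-class assignment.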
KB-V1 MDR tox – qHTS assay for MDR1-selective chemotherapeutics: Primary screen using the drug-selected MDR subline cells KB-V1. KB-V1 MDR cells viability, CellTiter-Glo, 72 h. Potency, µM (series often up to 46.1 µM), hits mostly cytotoxic. 400,000 tested, 3.4% active. AID 1347076, 2019; also: nearly all actives have a fitted effect of over 60% in size
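Cytotoxicity toward P-gp-expressing KB-V1 cells was determined as loss of CellTiter-Glo luminescence after 72 h at 37 degrees C. Compounds were tested in quantitative HTS format across a concentration range, with curves fitted to normalized data.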
DT40 TDP1 CPT – qHTS for Inhibitors of human tyrosyl-DNA phosphodiesterase 1 (TDP1): qHTS in cells in presence of CPT; chicken DT40 Tdp1-/-;hTDP1 cells + 20 nM CPT, ATP luminescence, 48 h; Potency, µM (highest dose often 46.2 µM), inactives show at the top dose activity change, negative = growth inhibition, most hits filed as inhibitors; 420,000 tested, 12% active; also: nearly all actives have a fitted effect of over 55% in size
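Chicken DT40 Tdp1-/- cells complemented with human TDP1, 400 cells/well, exposed to compounds plus 20 nM camptothecin for at least 48 h at 37 C; viability read as ATP content by CellTiter-Glo luminescence.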
KB-3-1 tox – qHTS assay for MDR1-selective chemotherapeutics: Primary screen using the parental adenocarcinoma cell KB-3-1. KB-3-1 viability, CellTiter-Glo ATP luminescence, 72 h. Potency, µM (top dose mostly 46.1 µM), most hits filed as cytotoxic. 400,000 tested, 1.4% active. AID 1347075, 2019; also: nearly all actives have a fitted effect of over 60% in size
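Luminescent ATP read-out (CellTiter-Glo) measures survival of drug-naive KB-3-1 cells after 72 h compound exposure at 37 °C. Titration series was screened from lowest to highest concentration, with DMSO vehicle plates as background controls.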
HT1080 IDH1KD tx – qHTS for induction of synthetic lethality in tumor cells producing 2HG: qHTS for the HT-1080-IDH1KD cell line; 360,000 tested, 2% active; HT-1080 IDH1 knockdown viability, ATP luminescence, 48 h; Potency, µM (series often up to 46.1 µM), inactives show at the top dose activity, negative = toxicity, most hits filed as cytotoxic;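 also: 0% = DMSO wells and -100% = cell-free medium wells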
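IDH1KD HT-1080 cells, 750/well, RPMI + 5% FBS; compound pinned after 2 h settling; 48 h, 37 °C; CellTiter-Glo luminescence; % activity normalised to DMSO and no-cell wells; curves fitted, classed by r2 and efficacy.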
DT40 TDP1 no CPT – qHTS for Inhibitors of human tyrosyl-DNA phosphodiesterase 1 (TDP1): qHTS in cells in absence of CPT. DT40 Tdp1-/- hTDP1 cells, no CPT, ATP luminescence, 48 h. Potency, µM (top dose mostly 46.2 µM), for the others: at the highest dose activity change, negative = growth inhibition, most hits filed as inhibitors. 420,000 tested, 15% active. AID 686978, 2013; also: nearly all actives have a fitted effect of over 55% in size
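No-CPT arm: Tdp1-/-;hTDP1 DT40 cells (400/well) plus compounds, incubated ≥48 hr at 37 °C. Readout CellTiter-Glo luminescence.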
The depositor's hits bear a star; i = inactive; ? = inconclusive; nt = no result given; ! = repeats disagree; [ ] = dose if it differs, or a comment. Calls follow the shape of the dose curve; as a rule, active = well fitted curve in the direction sought with a large enough effect; inconclusive = small, poorly fitted or top-dose-only effect, or another doubt; inactive = no such curve, though single readings can be large; an effect the other way counts as inactive or inconclusive. Unless noted, % is scaled to controls: 0 for no effect and ±100 for the full control effect; potency is read from the fitted curve at half-maximal effect.

SMILES	HT1080-NT tox	KB-V1 MDR tox	DT40 TDP1 CPT	KB-3-1 tox	HT1080 IDH1KD tx	DT40 TDP1 no CPT
COc1ccccc1CNC(=O)c1ccc2nc3[nH]c4ccccc4c3nc2c1	?	i	?	?	?	8.2µM*
O=C(c1ccc(Cl)c(S(=O)(=O)NCc2ccccc2)c1)N1CCN(c2ccccn2)CC1	?	4.11µM*	?	i	?	?
Cn1nc(-c2ccc(C(=O)NCC3CCCO3)cc2)c2ccccc2c1=O (centres undefined)	-0.8%	i	?	i	-0.9%	?
C=CCn1c(SCc2nc3ccccc3c(=O)[nH]2)nc2scc(C3CC3)c2c1=O	-20.3%	i	14.6µM*	i	-13.0%	16.4µM*
CN1CCN(S(=O)(=O)c2cccc3nsnc23)CC1	-0.2%	i	-0.3%	i	5.0%	3.2%
CC(C)/C=N/Nc1nc(-c2ccc(Br)cc2)cs1	-19.4%	i	23.1µM*	?	-2.5%	16.4µM*
COC(=O)c1cc(-c2ccc(Cl)cc2)n[nH]1	14.1%	i	?	i	9.3%	-26.1%
N#CC(c1cccc(Cl)c1)c1ccc2c(C(F)(F)F)cc(C(F)(F)F)nc2n1 (centres undefined)	9.2µM*	0.92µM*	1.46µM*	?	?	1.64µM*
O=C(NNc1ccccc1[N+](=O)[O-])Nc1ccc(F)cc1F	-0.6%	i	?	i	1.9%	?
O=C1C(=Cc2ccc(Cl)cc2)CCc2ccccc21	?	i	20.6µM*	i	?	?
CN(C)C(=O)c1ccc(-c2cncnc2Nc2ccc(F)cc2)cc1	nt	nt	-4.1%	nt	nt	7.6%
N#Cc1nc(Cc2ccccc2)oc1N1CCN(c2ccccc2)CC1	0.0%	i	10.3µM*	i	-2.3%	?
CCOc1ccc(C(C)=O)cc1N1C(=O)C2C3C=CC(O3)C2C1=O (centres undefined)	6.1%[9.24 µM]	i	6.51µM*	i	?	5.17µM*
CC(C)[C@@H]1CC[C@@H](C)CC1=O	nt	nt	-15.4%	nt	nt	-17.1%
CC(C)(C)c1ccc(S(=O)(=O)N2CCN(CC(O)COCC3CCCO3)CC2)cc1 (centres undefined)	0.2%	i	-15.5%	i	-2.6%	-12.5%
COC1=C(Nc2ccc(OC)cc2)C(=O)C(OC)=C(Nc2ccc(OC)cc2)C1=O	6.2%	i	6.1%	i	13.9%	-12.3%
Cc1ccc(S(=O)(=O)Nc2cc3c(C(=O)OCc4ccccc4)c(C)oc3c3ccccc23)c(C)c1	nt	i	?	i	nt	?
O=C(N/N=C/c1cc(Br)c(O)c(Br)c1O)c1cccnc1	?	i	20.6µM*	?	10.3µM*	?
O=c1c2cc(Br)ccc2[nH]c(=S)n1Cc1cccnc1	0.5%	?	-22.3%	i	1.7%	-14.1%
CCN(CC)c1ccc(NS(=O)(=O)c2ccc(-c3coc(C)n3)cc2)c(C)c1	nt	?	16.4µM*	i	nt	18.4µM*
COc1ccc(NC(=O)C(=O)c2cn(CC(=O)N3CCCC3)c3ccccc23)cc1	?	?	0.411µM*	?	0.366µM*	0.231µM*
CCN(CC)S(=O)(=O)c1cccc(C(=O)N/N=C/c2ccc([N+](=O)[O-])o2)c1	?	?	20.6µM*	i	18.4µM*	?
CCC(C)Sc1ccc([C@@H]2[C@@H]3C(=O)N(CC)C(=O)[C@@H]3[C@]3(C(=O)OC)CCCCN23)cc1OC (some centres undefined)	1.2%	i	?	i	-9.3%	?
O=C(c1cccc(S(=O)(=O)NCc2ccccc2)c1)N1CCN(c2ccccc2Cl)CC1	?	i	14.6µM*	?	?	?
COCCn1c(C)cc(/C=C(\C#N)C(=O)OC(C)C(=O)Nc2ccc(NC(C)=O)cc2)c1C (centres undefined)	-0.1%	i	-3.7%	i	1.2%	-22.2%
SMILES	HT1080-NT tox	KB-V1 MDR tox	DT40 TDP1 CPT	KB-3-1 tox	HT1080 IDH1KD tx	DT40 TDP1 no CPT
C=CCN(C(=O)C1=NN(C2CCS(=O)(=O)C2)C(=O)CC1)c1nc(-c2ccc([N+](=O)[O-])cc2)cs1 (centres undefined)	-13.8%	i	-1.5%	i	-19.0%	18.4µM*
COc1cccc(C(=O)NCCCc2ccccc2)c1OC	9.4%	i	-16.0%	i	19.8%	-28.9%
CC(=O)OCCN1CCN(C(=O)CN2C(=O)NC(c3ccccc3)(c3ccccc3)C2=O)CC1	-11.3%	i	3.2%	i	1.8%	-4.1%
CN1CCN(CCCNC(=O)Cn2c(-c3cccs3)cc3ccccc32)CC1	nt	i	?	i	nt	?
O=C(O)CCn1cnc2onc(-c3ccccc3Cl)c2c1=O	nt	i	14.6%	i	nt	-9.6%
CCc1nc2c(cnn2-c2ccc(Cl)cc2)c(=O)n1-c1ccc2c(c1)OCCO2	13.4%	i	?	?	6.7%	18.4µM*
O=C1CCc2cc(S(=O)(=O)Nc3ccc(F)c(Cl)c3)ccc2N1	nt	i	nt	i	nt	nt
CCOc1ccccc1NC(C)C(=O)Nc1cc(C(F)(F)F)ccc1N1CCOCC1 (centres undefined)	-3.3%	5.8µM*	?	?	-24.2%	18.4µM*
Nc1ccc2nc(N3CCOCC3)sc2c1	-5.2%	i	-27.0%	i	-1.2%	-7.9%
C[C@H]1CN([C@@H](C)CO)S(=O)(=O)c2ccc(C3=CCCC3)cc2O[C@@H]1CN(C)C(=O)C1CCCCC1	?	i	-94.2%	?	?	-110.5%
CSc1ccc(NC(=O)Nc2ccccc2C(N)=O)cc1	-0.1%	i	13µM*	i	-4.9%	?
Cc1ccc2c(C)c(C(=O)N3CCC(C(N)=O)(N4CCCCC4)CC3)oc2c1C	-6.9%	?	?	i	-22.3%	20.6µM*
Cc1cc(NC(=O)c2ccc(S(=O)(=O)N3CCc4ccccc43)cc2)no1	-5.5%	i	-12.6%	i	-9.9%	-10.0%
CCN(c1ccccc1)S(=O)(=O)c1ccc(NC(=S)NC(=O)c2cccs2)cc1	-9.9%	i	?	i	-25.7%	23.1µM*
